# Source: PubChem BioAssay (National Center for Advancing Translational Sciences (NCATS))
# Cycloheximide cs: counter-screen for Shiga toxin inhibitors: cycloheximide protein synthesis inhibition | cell reporter, cycloheximide protein synthesis inhibition counterscreen | max response, % | 300,000 compounds, 12% hits; in the data active means max response mostly above about 13%, no sharp cut-off; inactive means mostly below about 14%; further: read at 38.3 µM for the half of the compounds with a filed dose; 0% is about no effect
# Pf growth 96h: inhibits malaria parasite growth, 96 h | P. falciparum luciferase reporter growth, 96 h | Potency, µM (top dose mostly 28.7 µM), for the others: top-dose activity change, negative = inhibition, hits mostly inhibitors | 320,000 compounds, 6.9% hits | AID 504834; further: potency means the concentration at half of the fitted maximal effect; on the % scale 0 is the no-effect control and ±100 the full control effect
#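 Luminescence readout: decreased luciferase signal marks inhibited growth of reporter-expressing P. falciparum in infected red cells (2% hematocrit, 0.05% parasitemia final), exposed to compound two generations (96 h, 37 C, 5% CO2).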
# Pf growth 48h: P. falciparum growth inhibition at 48 hours (one generation). P. falciparum luciferase growth in erythrocytes, 48 h. Potency, µM (highest dose often 28.7 µM), for inactives: at the highest dose activity change, negative = inhibition, actives largely listed as inhibitors. 310,000 compounds, 5.9% hits. AID 504832; further: potency means the concentration at half of the fitted maximal effect; on the % scale 0 is the no-effect control and ±100 the full control effect
#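 Luminescence readout; reporter = integrated firefly luciferase in P. falciparum. RBC culture at 2% hematocrit, 0.1% parasitemia final, 37 C/5% CO2; decreased signal taken as growth inhibition.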
# MARV entry inh: Marburg virus entry inhibition; Marburg virus pseudotyped entry inhibition, cell reporter; Potency, µM (top dose mostly 37.8 µM), inactives show at the top dose activity change, negative = inhibition, most hits filed as inhibitors; 300,000 compounds, 1.8% hits; calls by dose curve; tested in HEK293 cells; further: potency means the concentration at half of the fitted maximal effect; on the % scale 0 is the no-effect control and ±100 the full control effect
# Shiga inhibitor: blocks Shiga toxin action in Vero cells. Vero cells, Shiga toxin protein synthesis inhibition reporter. inhibition, % at 38.7 µM. 290,000 compounds, 9.2% hits; in the data active means inhibition mostly above about 28%, no sharp cut-off; inactive means mostly below about 43%; further: 0% is about no effect
# LASV entry inh: inhibitors of Lassa virus binding or cell entry. Lassa virus pseudotype entry inhibition, cell reporter. Potency, µM (top dose mostly 37.9 µM), inactives show top-dose activity change, negative = inhibition, usual class: inhibitors. 300,000 compounds, 1.2% hits. AID 540256; calls by dose curve; tested in HEK293 cells; further: potency means the concentration at half of the fitted maximal effect; on the % scale 0 is the no-effect control and ±100 the full control effect; nearly all actives have a fitted effect of over 50% in size
# The depositor's hits bear a star; i = inactive; ? = inconclusive; . = not tested or not shown; [ ] = remark or other dose. This is a sample that favours compounds with a hit; in the whole collection about 19% have one here. Unless noted, the call rests on the fitted dose curve; in most records, active means well fitted inhibition curve with a large enough effect; inconclusive means small, poorly fitted or top-dose-only effect, or another doubt; inactive means no such curve, though single readings can be large or run the other way.
SMILES,Cycloheximide cs,Pf growth 96h,Pf growth 48h,MARV entry inh,Shiga inhibitor,LASV entry inh
C#CCSc1cc(C(F)(F)F)nc(-c2ccccn2)n1,1,41%,-24%,-11%[46.1 µM],-4,2%
COc1ccccc1NC1=Nc2cccc3cccc1c23,14*,-1%,23%,-29%[46.1 µM],20,3%
CC(=NC1CC1)C1=C(O)c2ccccc2C1=O,50*,157%,.,?,55*,4%
COc1ccc(OC)c(C(=O)NC(CC(N)=O)c2ccc(N3CCN(c4ccccn4)CC3)c([N+](=O)[O-])c2)c1 (centres undefined),-1,8%,33%,.,-3,.
O=C(NC1CCCC1)c1cc(-c2ccccc2Cl)on1,43*,25%,147%,?,107*,?
CCCCCCCSc1nsc(N)n1,3,-13%,8%,?,65*,-9%
O=C(Nc1nc(-c2ccccc2)ns1)c1cccs1,28*,.,67%,-12%,68*,0%
O=C(CCn1nnc(-c2cccs2)n1)NCc1ccccc1Cl,-4,.,-2%,11%,-10,3%
COC1=C/C(=C/c2c(N)n3cc(C)sc3nc2=O)C=CC1=O,42*,-26%,1%,?,45*,?
COc1cc([C@@H]2CC=C(C(=O)O)[C@H](c3cccc(Cl)c3)N2S(=O)(=O)c2ccc(C)cc2)cc(OC)c1OC,.,13µM*,?,.,.,.
NC(N)=NC(N)=Nc1ccc2ccccc2c1,7,?,?,.,15,.
O=C(Nc1ccccn1)c1cccs1,52*,143%,145%,?,76*,7%
